Key:
Assay in all cases: DAPPL (digital affinity profiling via proximity ligation, sequencing); 10 mM Tris-HCl pH 7.5, 50 mM NaCl, 1 mM DTT, 4% glycerol, room temperature, 30 min; GST-TFs on glutathione beads, 16-mer random dsDNA library, 0.1% formaldehyde crosslink after washing; high values mean tight binding
FEV = target: T1, FEV (Homo sapiens, UniProt Q99581 1-238); details: protein: recombinant; tags: N-terminal GST; dsDNA, one strand shown
T1 sequence: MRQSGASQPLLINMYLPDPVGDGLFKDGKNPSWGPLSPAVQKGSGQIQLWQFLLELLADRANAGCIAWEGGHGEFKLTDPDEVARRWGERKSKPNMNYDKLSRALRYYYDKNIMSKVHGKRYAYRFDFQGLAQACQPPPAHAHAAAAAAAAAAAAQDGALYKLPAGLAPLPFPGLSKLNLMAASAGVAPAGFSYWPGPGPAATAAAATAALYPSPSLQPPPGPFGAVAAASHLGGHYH
Procedure, shortened: (§1)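 Binding signal is defined as a hexamer's read frequency for one factor over its frequency for the tag-only sample. To obtain reads, GST-fused human transcription factors were expressed in yeast, captured on glutathione beads, barcoded with DNA and pooled with that sample. Pools met 200 nmole of a 16-mer random double-stranded DNA library in Tris/NaCl/DTT/glycerol buffer for 30 min at room temperature before washing, 0.1% formaldehyde crosslinking, proximity ligation (BsaI/T4 ligase, 1 h, 37 °C), PCR and Illumina NextSeq500 sequencing.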

ETV5 = ETV5 (Homo sapiens, UniProt P41161 1-510); details: protein: recombinant; tags: N-terminal GST; dsDNA, one strand shown
Procedure, shortened: as §1

HSF1 = HSF1 (Homo sapiens, UniProt Q00613 1-529); details: protein: recombinant; tags: N-terminal GST; chain copies: 3; dsDNA, one strand shown
Procedure, shortened: as §1

SPIC = target: T2, SPIC (Homo sapiens, UniProt Q8N5J4 1-248); details: protein: recombinant; tags: N-terminal GST; dsDNA, one strand shown
T2 sequence: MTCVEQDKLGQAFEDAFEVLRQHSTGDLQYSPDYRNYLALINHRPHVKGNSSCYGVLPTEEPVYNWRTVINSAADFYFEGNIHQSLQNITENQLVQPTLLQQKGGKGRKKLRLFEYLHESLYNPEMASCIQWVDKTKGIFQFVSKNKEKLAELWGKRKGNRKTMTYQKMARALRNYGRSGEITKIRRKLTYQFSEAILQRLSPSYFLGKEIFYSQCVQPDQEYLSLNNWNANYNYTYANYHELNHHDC
Procedure, shortened: as §1

ELF4 = ELF4 (Homo sapiens, UniProt Q99607 1-663); details: protein: recombinant; tags: N-terminal GST; dsDNA, one strand shown
Procedure, shortened: as §1

ELK4 = target: T3, ELK4 (Homo sapiens, UniProt P28324-2 1-405); details: protein: recombinant; tags: N-terminal GST; dsDNA, one strand shown
T3 sequence: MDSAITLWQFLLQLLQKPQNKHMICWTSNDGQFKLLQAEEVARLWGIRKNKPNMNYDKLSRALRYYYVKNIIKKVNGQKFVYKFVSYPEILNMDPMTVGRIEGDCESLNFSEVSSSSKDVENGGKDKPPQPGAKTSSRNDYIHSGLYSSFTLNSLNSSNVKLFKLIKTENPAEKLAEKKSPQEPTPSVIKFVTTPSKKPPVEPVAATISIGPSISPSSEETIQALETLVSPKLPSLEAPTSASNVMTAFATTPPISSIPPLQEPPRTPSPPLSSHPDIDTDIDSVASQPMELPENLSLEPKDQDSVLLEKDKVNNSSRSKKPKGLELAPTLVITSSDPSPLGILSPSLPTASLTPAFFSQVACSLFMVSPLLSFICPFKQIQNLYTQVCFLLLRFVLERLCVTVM
Procedure, shortened: as §1

ETV2 = target: T4, ETV2 (Homo sapiens, UniProt O00321 1-342); details: protein: recombinant; tags: N-terminal GST; dsDNA, one strand shown
T4 sequence: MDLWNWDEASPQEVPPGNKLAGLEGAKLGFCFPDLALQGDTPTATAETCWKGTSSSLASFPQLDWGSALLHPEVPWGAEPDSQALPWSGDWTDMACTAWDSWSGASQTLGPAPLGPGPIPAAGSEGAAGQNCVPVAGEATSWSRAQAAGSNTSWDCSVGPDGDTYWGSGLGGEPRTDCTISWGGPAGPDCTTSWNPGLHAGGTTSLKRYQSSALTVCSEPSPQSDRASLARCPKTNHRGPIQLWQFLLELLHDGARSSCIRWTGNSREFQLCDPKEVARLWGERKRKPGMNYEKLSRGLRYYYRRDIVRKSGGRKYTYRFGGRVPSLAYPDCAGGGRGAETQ
Procedure, shortened: as §1

ELF3 = target: T5, ELF3 (Homo sapiens, UniProt P78545 1-371); details: protein: recombinant; tags: N-terminal GST; dsDNA, one strand shown
T5 sequence: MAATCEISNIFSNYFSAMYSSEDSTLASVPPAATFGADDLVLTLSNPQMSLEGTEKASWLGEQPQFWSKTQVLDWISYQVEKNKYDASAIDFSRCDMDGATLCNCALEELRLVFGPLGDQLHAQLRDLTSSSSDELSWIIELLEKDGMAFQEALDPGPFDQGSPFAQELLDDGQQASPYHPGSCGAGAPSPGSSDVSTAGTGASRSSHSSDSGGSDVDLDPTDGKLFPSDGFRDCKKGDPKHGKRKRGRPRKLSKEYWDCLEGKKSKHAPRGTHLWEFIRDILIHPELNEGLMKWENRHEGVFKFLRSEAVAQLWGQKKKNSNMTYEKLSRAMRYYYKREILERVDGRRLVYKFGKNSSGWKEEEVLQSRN
Procedure, shortened: as §1

CRX = CRX (Homo sapiens, UniProt O43186 1-299); details: protein: recombinant; tags: N-terminal GST; dsDNA, one strand shown
Procedure, shortened: as §1

ETV1 = ETV1 (Homo sapiens, UniProt P50549 1-477); details: protein: recombinant; tags: N-terminal GST; dsDNA, one strand shown
Procedure, shortened: as §1

ERF = target: T6, ERF (Homo sapiens, UniProt P50548 1-548); details: protein: recombinant; tags: N-terminal GST; dsDNA, one strand shown
T6 sequence: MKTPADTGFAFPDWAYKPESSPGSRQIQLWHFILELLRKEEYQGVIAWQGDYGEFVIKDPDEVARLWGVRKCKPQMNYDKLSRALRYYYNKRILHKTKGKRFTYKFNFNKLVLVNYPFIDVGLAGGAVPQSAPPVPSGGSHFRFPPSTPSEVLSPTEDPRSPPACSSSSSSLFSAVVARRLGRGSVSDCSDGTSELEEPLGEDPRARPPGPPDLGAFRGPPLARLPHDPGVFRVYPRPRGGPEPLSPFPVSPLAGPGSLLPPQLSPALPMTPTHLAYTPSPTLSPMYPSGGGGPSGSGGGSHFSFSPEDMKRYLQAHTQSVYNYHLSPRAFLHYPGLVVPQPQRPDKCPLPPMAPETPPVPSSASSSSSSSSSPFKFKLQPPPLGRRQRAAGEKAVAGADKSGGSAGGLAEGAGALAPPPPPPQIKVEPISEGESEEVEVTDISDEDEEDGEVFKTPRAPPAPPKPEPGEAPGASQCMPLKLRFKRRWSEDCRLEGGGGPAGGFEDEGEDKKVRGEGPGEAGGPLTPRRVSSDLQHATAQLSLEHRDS
Procedure, shortened: as §1

ETV3L = target: T7, ETV3L (Homo sapiens, UniProt Q6ZN32 1-361); details: protein: recombinant; tags: N-terminal GST; dsDNA, one strand shown
T7 sequence: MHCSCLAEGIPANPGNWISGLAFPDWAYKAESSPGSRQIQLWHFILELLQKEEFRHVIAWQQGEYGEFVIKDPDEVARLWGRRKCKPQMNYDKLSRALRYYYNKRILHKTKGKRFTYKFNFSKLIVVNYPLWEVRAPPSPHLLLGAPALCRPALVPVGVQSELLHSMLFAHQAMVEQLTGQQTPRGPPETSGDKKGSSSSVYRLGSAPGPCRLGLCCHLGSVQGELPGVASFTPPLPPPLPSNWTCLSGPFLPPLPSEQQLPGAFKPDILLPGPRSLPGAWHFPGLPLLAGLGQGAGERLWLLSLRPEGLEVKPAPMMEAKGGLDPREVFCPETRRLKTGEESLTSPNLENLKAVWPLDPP
Procedure, shortened: as §1

ETS2 = target: T8, ETS2 (Homo sapiens, UniProt P15036 1-469); details: protein: recombinant; tags: N-terminal GST; dsDNA, one strand shown
T8 sequence: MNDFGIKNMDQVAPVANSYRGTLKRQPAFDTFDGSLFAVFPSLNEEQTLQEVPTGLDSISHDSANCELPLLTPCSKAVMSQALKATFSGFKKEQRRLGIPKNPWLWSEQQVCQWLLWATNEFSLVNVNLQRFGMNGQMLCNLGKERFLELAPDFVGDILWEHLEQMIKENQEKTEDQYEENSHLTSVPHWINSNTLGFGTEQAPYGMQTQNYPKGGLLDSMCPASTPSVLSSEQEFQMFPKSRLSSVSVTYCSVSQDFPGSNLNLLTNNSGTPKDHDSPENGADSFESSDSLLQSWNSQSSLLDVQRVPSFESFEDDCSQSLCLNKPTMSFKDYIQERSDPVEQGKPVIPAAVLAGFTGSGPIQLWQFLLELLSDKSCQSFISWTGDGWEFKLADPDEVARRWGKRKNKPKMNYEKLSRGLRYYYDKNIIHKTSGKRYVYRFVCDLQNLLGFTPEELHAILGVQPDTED
Procedure, shortened: as §1

SPDEF = target: T9, SPDEF (Homo sapiens, UniProt O95238 1-335); details: protein: recombinant; tags: N-terminal GST; dsDNA, one strand shown
T9 sequence: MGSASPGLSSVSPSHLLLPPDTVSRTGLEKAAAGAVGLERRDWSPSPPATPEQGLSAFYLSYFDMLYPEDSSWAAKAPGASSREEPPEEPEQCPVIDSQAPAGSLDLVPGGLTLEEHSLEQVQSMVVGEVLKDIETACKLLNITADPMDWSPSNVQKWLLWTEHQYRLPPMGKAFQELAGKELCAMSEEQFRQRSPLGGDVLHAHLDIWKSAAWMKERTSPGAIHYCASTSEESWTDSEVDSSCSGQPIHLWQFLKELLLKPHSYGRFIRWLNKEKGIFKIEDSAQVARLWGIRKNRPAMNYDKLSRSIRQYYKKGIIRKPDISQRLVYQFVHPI
Procedure, shortened: as §1

ETV7 = target: T10, ETV7 (Homo sapiens, UniProt Q9Y603 1-341); details: protein: recombinant; tags: N-terminal GST; dsDNA, one strand shown
T10 sequence: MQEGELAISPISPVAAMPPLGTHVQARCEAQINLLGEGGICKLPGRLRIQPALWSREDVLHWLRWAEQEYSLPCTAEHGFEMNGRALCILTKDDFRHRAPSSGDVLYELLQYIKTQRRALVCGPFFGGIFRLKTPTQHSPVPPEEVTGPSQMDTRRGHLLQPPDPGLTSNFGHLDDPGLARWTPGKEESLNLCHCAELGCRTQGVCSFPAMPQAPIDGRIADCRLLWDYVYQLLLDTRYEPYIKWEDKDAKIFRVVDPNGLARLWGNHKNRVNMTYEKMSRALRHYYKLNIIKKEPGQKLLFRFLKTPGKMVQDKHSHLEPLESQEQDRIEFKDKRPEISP
Procedure, shortened: as §1

ELF5 = target: T11, ELF5 (Homo sapiens, UniProt Q9UKW6-2 1-255); details: protein: recombinant; tags: N-terminal GST; dsDNA, one strand shown
T11 sequence: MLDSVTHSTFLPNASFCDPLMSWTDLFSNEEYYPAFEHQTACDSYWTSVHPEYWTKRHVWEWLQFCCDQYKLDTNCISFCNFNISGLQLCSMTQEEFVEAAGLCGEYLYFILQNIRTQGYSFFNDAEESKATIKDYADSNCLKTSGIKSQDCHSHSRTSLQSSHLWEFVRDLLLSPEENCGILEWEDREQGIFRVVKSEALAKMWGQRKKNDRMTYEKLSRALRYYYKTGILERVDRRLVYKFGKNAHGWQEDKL
Procedure, shortened: as §1

ETV3 = target: T12, ETV3 (Homo sapiens, UniProt P41162-2 1-143); details: protein: recombinant; tags: N-terminal GST; dsDNA, one strand shown
T12 sequence: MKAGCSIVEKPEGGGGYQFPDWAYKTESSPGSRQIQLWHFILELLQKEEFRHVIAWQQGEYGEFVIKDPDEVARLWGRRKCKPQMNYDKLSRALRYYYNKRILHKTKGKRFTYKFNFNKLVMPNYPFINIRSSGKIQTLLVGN
Procedure, shortened: as §1

ETV6 = ETV6 (Homo sapiens, UniProt P41212 1-452); details: protein: recombinant; tags: N-terminal GST; dsDNA, one strand shown
Procedure, shortened: as §1

Chain of ETV6 (P41212 whole entry): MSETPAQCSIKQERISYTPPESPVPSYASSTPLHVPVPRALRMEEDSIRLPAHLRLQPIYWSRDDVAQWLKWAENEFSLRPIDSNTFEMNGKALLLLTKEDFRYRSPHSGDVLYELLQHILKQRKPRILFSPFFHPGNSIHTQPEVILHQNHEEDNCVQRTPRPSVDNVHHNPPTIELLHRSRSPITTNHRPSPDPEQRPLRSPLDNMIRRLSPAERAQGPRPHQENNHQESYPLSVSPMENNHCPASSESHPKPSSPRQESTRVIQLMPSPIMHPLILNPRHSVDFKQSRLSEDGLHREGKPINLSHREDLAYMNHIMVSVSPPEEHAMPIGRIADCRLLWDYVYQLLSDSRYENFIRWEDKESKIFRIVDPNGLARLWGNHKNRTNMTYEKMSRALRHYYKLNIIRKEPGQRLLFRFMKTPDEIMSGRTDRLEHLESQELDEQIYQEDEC
Chain of ETV1 (P50549 whole entry): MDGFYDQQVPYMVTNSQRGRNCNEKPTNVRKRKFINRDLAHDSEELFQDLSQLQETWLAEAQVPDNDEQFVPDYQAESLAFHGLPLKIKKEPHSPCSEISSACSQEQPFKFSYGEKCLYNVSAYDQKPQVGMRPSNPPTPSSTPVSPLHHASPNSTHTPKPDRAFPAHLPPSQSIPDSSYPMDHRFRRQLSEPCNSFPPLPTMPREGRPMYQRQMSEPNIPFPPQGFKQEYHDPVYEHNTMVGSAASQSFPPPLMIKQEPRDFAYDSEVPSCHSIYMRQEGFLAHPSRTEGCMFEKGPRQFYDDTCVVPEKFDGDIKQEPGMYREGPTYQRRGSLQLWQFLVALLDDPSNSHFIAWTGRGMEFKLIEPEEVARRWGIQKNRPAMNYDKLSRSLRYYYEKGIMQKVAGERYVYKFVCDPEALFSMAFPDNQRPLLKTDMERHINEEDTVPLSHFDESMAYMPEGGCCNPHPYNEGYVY
Chain of CRX (O43186 whole entry): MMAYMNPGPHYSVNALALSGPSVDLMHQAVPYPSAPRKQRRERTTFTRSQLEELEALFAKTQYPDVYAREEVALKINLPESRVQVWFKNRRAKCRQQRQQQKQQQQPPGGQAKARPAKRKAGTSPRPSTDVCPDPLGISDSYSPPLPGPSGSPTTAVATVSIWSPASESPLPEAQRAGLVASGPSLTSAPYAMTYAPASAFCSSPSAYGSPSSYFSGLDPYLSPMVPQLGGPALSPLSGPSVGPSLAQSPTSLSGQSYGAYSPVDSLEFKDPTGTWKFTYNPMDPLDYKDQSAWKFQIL
Chain of ETV5 (P41161 whole entry): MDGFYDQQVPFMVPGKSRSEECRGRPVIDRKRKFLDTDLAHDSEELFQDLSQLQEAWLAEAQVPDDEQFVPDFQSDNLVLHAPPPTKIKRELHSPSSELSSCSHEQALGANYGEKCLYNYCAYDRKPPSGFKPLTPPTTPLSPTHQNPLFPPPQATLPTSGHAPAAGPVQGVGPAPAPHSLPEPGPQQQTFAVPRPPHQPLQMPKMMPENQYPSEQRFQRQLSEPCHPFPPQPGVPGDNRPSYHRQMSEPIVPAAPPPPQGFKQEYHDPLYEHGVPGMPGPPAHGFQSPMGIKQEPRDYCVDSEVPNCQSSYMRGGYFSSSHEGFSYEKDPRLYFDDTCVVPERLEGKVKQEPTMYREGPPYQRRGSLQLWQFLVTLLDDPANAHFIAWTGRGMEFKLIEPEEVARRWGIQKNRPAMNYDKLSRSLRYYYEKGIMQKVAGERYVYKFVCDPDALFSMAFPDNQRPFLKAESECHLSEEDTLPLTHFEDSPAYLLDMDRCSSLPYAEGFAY
Chain of ELF4 (Q99607 whole entry): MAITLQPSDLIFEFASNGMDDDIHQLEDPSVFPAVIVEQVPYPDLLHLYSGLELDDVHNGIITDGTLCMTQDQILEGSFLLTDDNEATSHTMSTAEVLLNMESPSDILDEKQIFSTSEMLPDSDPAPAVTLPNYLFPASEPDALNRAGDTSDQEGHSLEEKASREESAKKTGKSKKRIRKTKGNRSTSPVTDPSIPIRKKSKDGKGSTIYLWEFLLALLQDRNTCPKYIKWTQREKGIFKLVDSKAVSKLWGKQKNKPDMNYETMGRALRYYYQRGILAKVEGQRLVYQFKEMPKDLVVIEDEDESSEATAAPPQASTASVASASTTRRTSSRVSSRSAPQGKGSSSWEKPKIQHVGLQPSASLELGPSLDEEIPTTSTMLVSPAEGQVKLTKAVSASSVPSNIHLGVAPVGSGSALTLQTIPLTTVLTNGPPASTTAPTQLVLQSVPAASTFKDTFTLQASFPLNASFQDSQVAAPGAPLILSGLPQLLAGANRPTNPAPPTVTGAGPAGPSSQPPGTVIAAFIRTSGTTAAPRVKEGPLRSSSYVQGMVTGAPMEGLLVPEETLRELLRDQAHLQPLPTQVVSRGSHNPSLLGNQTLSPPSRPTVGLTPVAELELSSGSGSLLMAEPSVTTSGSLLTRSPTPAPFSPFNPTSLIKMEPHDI
Chain of HSF1 (Q00613 whole entry): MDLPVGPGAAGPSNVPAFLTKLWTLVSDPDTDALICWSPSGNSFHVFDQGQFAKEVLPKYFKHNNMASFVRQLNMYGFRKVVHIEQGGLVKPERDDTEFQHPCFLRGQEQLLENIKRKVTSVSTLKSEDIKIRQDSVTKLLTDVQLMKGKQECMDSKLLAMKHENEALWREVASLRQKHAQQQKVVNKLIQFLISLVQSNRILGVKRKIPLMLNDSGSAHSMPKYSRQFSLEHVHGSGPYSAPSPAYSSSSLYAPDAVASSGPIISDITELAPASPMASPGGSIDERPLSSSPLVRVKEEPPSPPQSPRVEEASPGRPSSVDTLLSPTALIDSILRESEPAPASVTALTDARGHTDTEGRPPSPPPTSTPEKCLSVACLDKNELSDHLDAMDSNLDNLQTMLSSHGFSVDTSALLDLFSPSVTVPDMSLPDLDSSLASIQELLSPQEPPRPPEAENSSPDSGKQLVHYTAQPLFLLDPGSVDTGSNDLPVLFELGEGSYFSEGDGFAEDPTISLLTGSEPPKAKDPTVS

AATCTC
binding signal (FEV): 1.23 fold enrichment (6-mer frequency, TF over GST control) | binding signal (ETV5): 1.37 fold enrichment (6-mer frequency, TF over GST control) | binding signal (HSF1): 2.13 fold enrichment (6-mer frequency, TF over GST control) | binding signal (SPIC): 1.13 fold enrichment (6-mer frequency, TF over GST control) | binding signal (ELF4): 1.25 fold enrichment (6-mer frequency, TF over GST control) | binding signal (ELK4): 1.22 fold enrichment (6-mer frequency, TF over GST control) | binding signal (ETV2): 1.26 fold enrichment (6-mer frequency, TF over GST control) | binding signal (ELF3): 1.27 fold enrichment (6-mer frequency, TF over GST control) | binding signal (CRX): 2.5 fold enrichment (6-mer frequency, TF over GST control) | binding signal (ETV1): 1.34 fold enrichment (6-mer frequency, TF over GST control) | binding signal (ERF): 1.27 fold enrichment (6-mer frequency, TF over GST control) | binding signal (ETV3L): 1.15 fold enrichment (6-mer frequency, TF over GST control) | binding signal (ETS2): 1.19 fold enrichment (6-mer frequency, TF over GST control) | binding signal (SPDEF): 1.14 fold enrichment (6-mer frequency, TF over GST control) | binding signal (ETV7): 1.2 fold enrichment (6-mer frequency, TF over GST control) | binding signal (ELF5): 1.29 fold enrichment (6-mer frequency, TF over GST control) | binding signal (ETV3): 1.2 fold enrichment (6-mer frequency, TF over GST control) | binding signal (ETV6): 1.26 fold enrichment (6-mer frequency, TF over GST control)

Reference: paper PMC7862700, “An all-to-all approach to the identification of sequence-specific readers for epigenetic DNA modifications on cytosine”
